For orientation: inhibition means the relative decrease from the control value, in per cent.

These results are taken from PubChem BioAssay.

Test [1] has as its target PEG-3 (UniProt Q6IN02). The experiment in a line: Peg3 promoter luciferase inhibitors, potency, dose response, cell-based, HeLa, CREF/GAPDH counter-screen panel (AID 624167). Particulars: CREF/GAPDH counter-screens; HeLa PEG-Prom luciferase reporter, overnight, run 1, dose range 1, at 100 µM (top of the series) unless noted. For orientation: Counterscreens check selectivity or assay interference.

Test [2] addresses PEG-3 (UniProt Q6IN02). The test is described as above. The following applies: CREF/GAPDH counter-screens; HeLa PEG-Prom luciferase reporter, overnight, run 2, dose range 1, at 100 µM (top of the series) unless noted.

Chain of PEG-3 (Q6IN02 whole entry, looked up): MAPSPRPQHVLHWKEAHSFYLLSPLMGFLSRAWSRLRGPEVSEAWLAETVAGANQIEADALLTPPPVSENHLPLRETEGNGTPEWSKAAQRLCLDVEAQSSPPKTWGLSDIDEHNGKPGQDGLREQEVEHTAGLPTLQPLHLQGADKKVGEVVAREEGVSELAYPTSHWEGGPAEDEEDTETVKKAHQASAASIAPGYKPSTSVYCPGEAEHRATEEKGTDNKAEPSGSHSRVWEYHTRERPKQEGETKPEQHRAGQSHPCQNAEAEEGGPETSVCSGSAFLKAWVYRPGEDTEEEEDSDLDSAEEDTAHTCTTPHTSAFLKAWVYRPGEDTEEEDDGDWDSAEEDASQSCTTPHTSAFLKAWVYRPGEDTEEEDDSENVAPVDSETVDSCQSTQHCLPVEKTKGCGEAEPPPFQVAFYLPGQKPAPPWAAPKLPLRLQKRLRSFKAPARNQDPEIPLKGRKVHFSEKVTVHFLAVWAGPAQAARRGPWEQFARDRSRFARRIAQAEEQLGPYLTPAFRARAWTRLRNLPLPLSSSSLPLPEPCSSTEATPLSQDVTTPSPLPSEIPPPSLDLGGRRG

Consider `COc1ccccc1NC(=S)NC1CCCCCCCCCCC1`, for which the inhibition was 48.3% in test [1] and 102% [run 2, dose range 1, at 50 µM] in test [2].

On to `COCCn1c(C)cc(C(=O)CSc2nnc3ccccn23)c1C`, for which the inhibition was 98.8% in test [1] and 94.2% in test [2].

With `Cc1ccc(C2(CCNCc3ccc(N(C)C)cc3)CCOC(C(C)C)C2)cc1` (configuration not stated), the inhibition worked out at 99.6% in test [1] and 101% in test [2].

For the molecule `CN1CCC(NC(=O)c2cc(-c3cccc(Br)c3)nc3ccccc23)CC1`, the figures for the inhibition in test [1] and in test [2] were 100% and 101%, respectively.

In the case of `O=C(Sc1cccc2cccnc12)c1ccccc1Br`, the inhibition in test [1] was 99.3%; in test [2], 93.8%.

Consider `O=C(O)c1ccc(N/N=C/c2ccc(OC(=O)c3ccccc3Cl)cc2)cc1`, for which the results for the inhibition in test [1] and in test [2] were 99.2% and 71.9%, respectively.

For `CCc1nc(Nc2ccc(N3CCN(C(C)=O)CC3)cc2)c2oc3ccccc3c2n1`, the values for the inhibition in test [1] and in test [2] were 101% and 99.9%, respectively.

In the case of `COc1ccc(/C=C/C(=O)c2ccc3c4c(cccc24)CC3)cc1OC`, the results for the inhibition in test [1] and in test [2] were 101% and 102%, respectively.

As for `O=C(C[n+]1ccc(-c2cc(C(=O)Nc3cccc(C(F)(F)F)c3)c3ccccc3n2)cc1)c1cccc([N+](=O)[O-])c1`, the inhibition in test [1] came to 101%; in test [2] it was 102%.

As for `COc1cccc(-c2sc3ccc(OC)cc3c2-c2ccc(OCCN(C)C)cc2)c1`, the values for the inhibition in test [1] and in test [2] were 94.3% and 98.3%, respectively.

Consider `CN(CC(=O)Nc1ccc(Cl)c(C(F)(F)F)c1)C(=O)c1cc(-c2ccncc2)nc2ccccc12`, for which the figures for the inhibition in test [1] and in test [2] were 102% and 98.9%, respectively.

`CCOC(=O)c1cccc(Nc2nc(-c3cccnc3)nc3ccccc23)c1`: the inhibition in test [1] is 98.9%; in test [2], 101%.

Regarding `Cc1cc(C(=O)CN2C(=O)c3ccccc3S2(=O)=O)c(C)n1C(C)C`, the values for the inhibition in test [1] and in test [2] were 101% and 94.7%, respectively.

As for `COc1ccc(CN(C)C(=O)c2cc(-c3ccccc3)nc3ccc(C)cc23)c(OC)c1OC`, the inhibition in test [1] worked out at 94.8%; in test [2], 96.5%.

Take `Cc1cc(C)c(CN2CCN(CCCn3cnc(C(=O)Nc4ccc(C)c(C)c4)n3)CC2)c(C)c1`: the inhibition in test [1] worked out at 102%; in test [2] it was 101%.

In the case of `COc1ccc(C[C@H]2CN3C(=NC[C@@H]3Cc3ccc(O)cc3)N2C[C@H](C)NC(=O)c2ccc(C)c(Br)c2)cc1`, the inhibition in test [1] and in test [2] was 102% throughout.

In the case of `COc1ccc(CCNC(=O)c2cc3c(=O)n4ccccc4nc3n(C3CCCCC3)c2=N)cc1`, the inhibition in test [1] and in test [2] was 102% each time.

As for `CC(C)(C)c1ccc(OCCCNCc2ccccc2)cc1`, the inhibition worked out at 99.8% in test [1] and 98% in test [2].

`CCCN(CCC)CCCNC(=S)Nc1ccc2nc(N3CCCC3)cc(C)c2c1`: the figures for the inhibition in test [1] and in test [2] were 99.6% and 98.1%, respectively.

On to `Cc1ccc(C(=O)N/C(=C\c2ccc(-c3cccc([N+](=O)[O-])c3)o2)C(=O)NCCCN(C)C)cc1`, for which the inhibition in test [1] came out at 102%; in test [2], 98.8%.

As for `O=C(O)CN1C(=O)/C(=C\c2ccccc2OCc2ccc(Cl)cc2Cl)SC1=S`, the inhibition in test [1] worked out at 102%; in test [2], 99.9%.

Regarding `O=C(CCCN1C(=O)/C(=C/c2cccc(Br)c2)SC1=S)Nc1cccnc1`, the inhibition in test [1] was found to be 101%; in test [2], 96.5%.

`O=C(Nc1ccc2oc(-c3ccncc3)nc2c1)c1ccc([N+](=O)[O-])o1`: the inhibition in test [1] turned out to be 99%; in test [2], 101%.

For the molecule `Cc1nc(N2CCN(S(=O)(=O)c3ccccc3C#N)CC2)c2c(-c3ccccc3)csc2n1`, the inhibition was -7.38% in test [1] and 5.99% in test [2].

On to `O/N=C(\c1ccc(Cl)cc1Cl)c1ncc(C(F)(F)F)cc1Cl`, for which the inhibition in test [1] was 86%; in test [2], 97.3%.

Take `COC(=O)C1=C(C)N(Cc2ccccc2)C(=NCc2cccc(Cl)c2)N[C@H]1c1ccccc1`: the figures for the inhibition in test [1] and in test [2] were 102% and 101%, respectively.

For the molecule `CCOC(=O)c1ccc(NC(=O)C2CCCN(S(=O)(=O)c3ccc(F)cc3)C2)cc1` (configuration not stated), the results for the inhibition in test [1] and in test [2] were 97.3% and 100%, respectively.

Consider `O=[N+]([O-])c1ccc(-c2nc(Nc3cccc(O)c3)c3ccccc3n2)cc1`, for which the inhibition was 99.4% in test [1] and 101% in test [2].

On to `CC(C)c1ccc(NC(=O)Nc2nc(C(C)N)cs2)cc1` (configuration not stated), for which the inhibition in test [1] came to 100%; in test [2] it was 98.9%.

Regarding `COc1ccc(C2c3ccc4ccccc4c3Oc3ncn(CCCO)c(=N)c32)cc1` (configuration not stated), the inhibition was 102% in test [1] and 101% in test [2].

Turning to `Cn1c(=O)c(C(=O)CCl)c(N)n(Cc2ccccc2)c1=O`, the inhibition was 102% in test [1] and 97.2% in test [2].

Take `COCOCCn1cc(CN2CCS(=O)(=O)N(Cc3ccc(-c4ccc(Cl)c(Cl)c4)cc3)C(C(C)C)C2=O)nn1` (configuration not stated): the inhibition in test [1] was found to be 92.6%; in test [2] it was 97.8%.

On to `CCN(CCN(C)C)C(=O)C1CCN(S(=O)(=O)c2c(C)noc2/C=C/c2ccccc2F)CC1`, for which the inhibition in test [1] is 90.8%; in test [2] it was 97.5%.

Turning to `CCOc1cc(CNCCCN2CCOCC2)ccc1OCC(=O)Nc1cccc2ccccc12`, the results for the inhibition in test [1] and in test [2] were 100% and 101%, respectively.

Take `COc1cc(OC)c(OC)cc1CCC(C)NCCC(c1ccccc1)c1ccccc1` (configuration not stated): the values for the inhibition in test [1] and in test [2] were 100% and 96.7%, respectively.

For the molecule `CC(C)CN(C(=O)COC(=O)/C=C/c1ccc(Cl)c(Cl)c1)c1c(N)n(Cc2ccccc2)c(=O)[nH]c1=O`, the inhibition in test [1] is -7.53%; in test [2] it was -24.4%.

For the molecule `COc1ccc2c(c1)[nH]c1c(=O)n(/N=C/C3C(C)C=C(C)CC3C)c(=O)[nH]c12` (configuration not stated), the inhibition in test [1] is -108%; in test [2] it was -83.6%.

For `CCC(=C(c1ccc(OC)cc1)c1ccc(OC)cc1)c1cn(CC(O)CN2CCN(C)CC2)c2ccccc12` (configuration not stated), the inhibition in test [1] came to 99.5%; in test [2], 98.3%.

For `COCc1ccc(CN2CCC(C(=O)Nc3cccc(-c4cccc(Cl)c4)c3)CC2)o1`, the inhibition in test [1] worked out at 97.5%; in test [2] it was 99%.

Take `CCCCCCCNC(=O)C1(CC2CC(c3ccccc3)=NO2)CCNCC1` (configuration not stated): the inhibition was found to be 97.9% in test [1] and 98.7% in test [2].

Take `Cc1ccc(NC(=O)Nc2ccnc(-c3cccnc3)n2)cc1`: the figures for the inhibition in test [1] and in test [2] were 44.3% and 8.15%, respectively.
